A number with no mark means an inactive call. Inconclusive results are not listed. A call without a number means that no potency is given here. Calls of active or inactive are those of the source. Unless noted, calls come from the whole dose curve; as a rule, active = well fitted curve in the direction sought with a large enough effect; inconclusive = small, poorly fitted or top-dose-only effect, or another doubt; inactive = no such curve, though single readings can be large; an effect the other way counts as inactive or inconclusive.
Legend:
[1] = qHTS for differential inhibitors of proliferation of Plasmodium falciparum line GB4 (AID 1816); conditions: Potency: Plasmodium falciparum GB4 proliferation inhibition;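 note: potency is the fitted concentration of half-maximal effect; parasite growth measured after 72 h incubation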
[2] = qHTS for differential inhibitors of proliferation of Plasmodium falciparum line 3D7 (AID 1876); note: potency is the fitted concentration of half-maximal effect
[3] = qHTS for differential inhibitors of proliferation of Plasmodium falciparum line D10 (AID 1877);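 note: potency is the fitted concentration of half-maximal effect; parasites grown with compound for 72 h before DNA staining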
[4] = qHTS for differential inhibitors of proliferation of Plasmodium falciparum line W2 (AID 1883); conditions: Potency: Plasmodium falciparum W2 proliferation inhibition;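 note: potency is the fitted concentration of half-maximal effect; parasites grown with compound for 72 h before lysis and staining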
[5] = qHTS for differential inhibitors of proliferation of Plasmodium falciparum line HB3 (AID 1886); conditions: Potency: Plasmodium falciparum HB3 proliferation inhibition;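 note: potency is the fitted concentration of half-maximal effect; parasites grown with compound for 72 h before SYBR Green readout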
[6] = molecular target: Ferritin light chain (Equus caballus) (UniProt P02791); assay: qHTS Validation Assay for Identification of Novel General Anesthetics (AID 2323); note: series mostly up to about 77 µM
How it was run: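 10 uM horse-spleen apoferritin + 1-AMA (50% saturated, PBS); cpd pin-transferred, 10 min RT. Ex 380/Em 535 nm endpoint. Activity normalized between free 1-AMA and 1-AMA/apoferritin; 4-parameter Hill fit of concentration-response.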

[7] = molecular target: ATP-dependent DNA helicase Q1 (Homo sapiens) (UniProt P46063); assay: qHTS Validation Assay for Inhibitors of RecQ-Like Dna Helicase 1 (RECQ1) (AID 2353)
How it was run: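 RECQ1T1 50 nM; forked duplex (20 bp + 30-nt ss tails) 200 nM, ATP 2 mM final; pH 8.0, 2 mM MgCl2, 2.5 ug/ml poly(dI-dC); 15 min compound preincubation; discontinuous kinetic read over 2 h at RT.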

[8] = Validation screen for small molecules that induce DNA re-replication in MCF 10A normal breast cells (AID 463097); note: nearly all actives have a fitted effect of over 60% in size
How it was run: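 250 MCF 10A cells/well; compound pin-transferred; 48 hr, 37 C, 5% CO2; Hoechst 40 min; imaged 405/500-530 nm. Hits = more high-intensity nuclei.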

[9] = Quantitative high throughput screen for delayed death inhibitors of the malarial parasite plastid, 96 hour incubation (AID 488745); note: potency is the fitted concentration of half-maximal effect; nearly all actives have a fitted effect of over 70% in size
How it was run: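 Readout is firefly luciferase luminescence from an integrated reporter in P. falciparum; lower signal marks inhibited growth. Cultures at 2% hematocrit and 0.1% parasitemia were treated with compound across two generations (96 h, 37 C, 5% CO2).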

[10] = molecular target: M-phase phosphoprotein 8 (Homo sapiens) (UniProt Q99549); assay: qHTS Validation Assay for Inhibitors for MPP8 Chromodomain Interactions with Methylated Histone Tails (AID 488949);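 note: AlphaScreen signal from MPP8 chromodomain bound to biotinylated H3K9me3 peptide; top concentration of the series differs between compounds; nearly all actives have a fitted effect of over 55% in size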
How it was run: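 AlphaScreen read-out: streptavidin donor and nickel chelate acceptor beads (final 10 ug/mL), 30 min in the dark at RT. Complex of 50 nM MPP8 and 50 nM b-H3(1-18)K9me3 peptide had been exposed to compounds for 30 min beforehand.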

[11] = molecular target: Transient receptor potential cation channel subfamily V member 1 (Homo sapiens) (UniProt Q8NER1); assay: HTS Assay for Compounds that Act as Enhancers of the Vanilloid Receptor 1 (AID 488979)
How it was run: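 TRPV1-expressing cells loaded with Fluo-8 calcium dye; compounds added and calcium influx read kinetically for 3 min (agonist phase), then capsaicin at EC20 added and read 2 min more for enhancement. Fluorescence ex 480/em 520 nm.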

[12] = molecular target: Thyrotropin receptor (Homo sapiens) (UniProt P16473); assay: qHTS Assay for Antagonists of the Thyroid Stimulating Hormone Receptor (AID 488980); note: series mostly up to about 58 µM
How it was run: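 TSHR-HEK293 cells; 70 uM RO 20-1724 PDE inhibitor; compound + EC80 TSH (4 nM final); anti-cAMP cryptate antibody/cAMP-d2 in lysis buffer, 30 min RT; HTRF 665/620 nm read.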

[13] = molecular target: Thyrotropin-releasing hormone receptor (Homo sapiens) (UniProt P34981); assay: qHTS for Small Molecule Agonists and Allosteric Enhancers of Human TRH Receptor: Validation Screen for Agonists (AID 493127;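 active = calcium activation more than 3 SD above the typical response in the agonist read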;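 note: intracellular calcium rise by fluo-8 fluorescence before TRH EC20 addition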); conditions: TRH receptor agonist cell assay; at 2 µM; hits give high values
How it was run: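 Compounds are added by online pintool to dye-loaded TRHR cells while fluorescence is recorded every second. A rise in calcium signal during the agonist read marks activation; a later 10 nM TRH addition (EC20) serves the separate enhancer mode.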

[14] = molecular target: Galactokinase (Homo sapiens) (UniProt P51570); assay: qHTS Validation Assay for Inhibitors of Human Galactokinase (GALK) (AID 493189)
How it was run: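 Luminescence from leftover ATP (Kinase-Glo Plus, 10 min) served as read-out after a 1 h room-temperature reaction of 5 nM GALK, 100 uM galactose and 35 uM ATP at pH8.0.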

[15] = Validation screen for small molecules that induce DNA re-replication in SW480 colon adenocarcinoma cells (AID 504364)
How it was run: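 Image-based qHTS: compounds were incubated with SW480 cells for 48 hr, nuclei stained with Hoechst, and per-nucleus fluorescence intensity scanned to flag cells with excess DNA content.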

[16] = molecular target: DNA dC->dU-editing enzyme APOBEC-3G (Homo sapiens) (UniProt Q9HC16); assay: qHTS for inhibitors of Vif-A3G interactions: Validation (AID 588379)
How it was run: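 Yellow fluorescence (Ex 488, Em 500-530) of Vif-coexpressing HeLa A3G-eYFP cells, scanned by Acumen cytometer, reports blocked A3G degradation. Cells plated at 700/well overnight at 37 deg C before compound addition, then a further overnight compound incubation at 37 deg C.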

[17] = molecular target: Voltage-gated inwardly rectifying potassium channel KCNH2 (Homo sapiens) (UniProt Q12809); assay: qHTS Assay for Small Molecule Inhibitors of the Human hERG Channel Activity (AID 588834);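 note: top concentration of the series differs between compounds; lower thallium flux fluorescence means stronger hERG block; nearly all actives have a fitted effect of over 50% in size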
How it was run: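 Thallium-flux (FluxOR) read-out on FDSS: fluorescence read 10 s before and 2 min after stimulation buffer. hERG-BacMam-transduced U2OS cells, compound exposure about 10 min. AC50 by standard Hill equation.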

[18] = system: Zika virus NS2B-NS3 protease; assay: Primary screen GU AMC qHTS for Zika virus inhibitors (AID 1347154); note: nearly all actives have a fitted effect of over 70% in size
How it was run: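 Unlinked Zika NS2B hydrophilic domain/NS3 protease domain noncovalent complex (25 nM final) in 10 mM Tris-HCl pH 8.0, 0.01% Tween 20, with AMC peptide substrate. Fluorescence (ex 340, em 450 nm) change over 15 min, room temperature; percent inhibition fitted to 4-parameter Hill equation.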

[19] = Primary qHTS for small molecule stabilizers of the endoplasmic reticulum resident proteome: Secreted ER Calcium Modulated Protein (SERCaMP) assay (AID 1508630)
How it was run: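 The SH-SY5Y reporter protocol was run at 3 concentrations up to 38.3 uM (primary) or 11 concentrations (follow-up): 16 h compound, 100 nM thapsigargin for 4 h, then extracellular luciferase luminescence.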

Chain of Galactokinase (Homo sapiens) (P51570 whole entry, looked up): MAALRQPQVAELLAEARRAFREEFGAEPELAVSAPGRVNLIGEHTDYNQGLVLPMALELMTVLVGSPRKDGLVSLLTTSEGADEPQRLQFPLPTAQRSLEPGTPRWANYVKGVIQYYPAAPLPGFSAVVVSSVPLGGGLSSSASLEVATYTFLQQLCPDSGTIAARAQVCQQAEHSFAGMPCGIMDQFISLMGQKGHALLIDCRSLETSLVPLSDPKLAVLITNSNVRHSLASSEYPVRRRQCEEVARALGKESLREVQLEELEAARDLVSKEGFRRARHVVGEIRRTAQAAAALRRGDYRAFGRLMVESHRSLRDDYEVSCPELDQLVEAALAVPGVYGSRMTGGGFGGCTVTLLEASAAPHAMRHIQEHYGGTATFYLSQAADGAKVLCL
Chain of Transient receptor potential cation channel subfamily V member 1 (Homo sapiens) (Q8NER1 whole entry, looked up): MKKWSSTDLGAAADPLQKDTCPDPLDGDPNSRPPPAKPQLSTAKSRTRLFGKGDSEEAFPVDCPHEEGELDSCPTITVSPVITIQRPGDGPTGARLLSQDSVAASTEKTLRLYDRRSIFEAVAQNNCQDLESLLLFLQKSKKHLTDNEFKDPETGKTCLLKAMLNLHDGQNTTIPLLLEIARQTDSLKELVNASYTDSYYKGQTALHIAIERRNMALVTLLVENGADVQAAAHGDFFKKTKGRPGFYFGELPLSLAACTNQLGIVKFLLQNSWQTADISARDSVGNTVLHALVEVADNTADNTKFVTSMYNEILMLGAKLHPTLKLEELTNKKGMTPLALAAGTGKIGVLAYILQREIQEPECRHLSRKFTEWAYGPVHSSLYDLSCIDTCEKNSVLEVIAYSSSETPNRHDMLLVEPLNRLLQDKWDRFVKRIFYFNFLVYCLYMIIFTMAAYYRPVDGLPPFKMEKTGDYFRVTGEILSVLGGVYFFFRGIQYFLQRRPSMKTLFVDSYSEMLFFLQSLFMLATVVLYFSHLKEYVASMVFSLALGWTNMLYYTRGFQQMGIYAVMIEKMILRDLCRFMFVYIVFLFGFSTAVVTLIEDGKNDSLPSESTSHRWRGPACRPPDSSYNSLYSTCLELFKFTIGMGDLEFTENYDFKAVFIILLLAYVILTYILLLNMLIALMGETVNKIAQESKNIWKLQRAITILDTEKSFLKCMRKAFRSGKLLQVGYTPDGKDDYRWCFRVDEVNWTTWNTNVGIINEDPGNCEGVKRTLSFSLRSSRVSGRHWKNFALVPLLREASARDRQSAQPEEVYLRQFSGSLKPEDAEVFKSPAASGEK
Chain of DNA dC->dU-editing enzyme APOBEC-3G (Homo sapiens) (Q9HC16 whole entry, looked up): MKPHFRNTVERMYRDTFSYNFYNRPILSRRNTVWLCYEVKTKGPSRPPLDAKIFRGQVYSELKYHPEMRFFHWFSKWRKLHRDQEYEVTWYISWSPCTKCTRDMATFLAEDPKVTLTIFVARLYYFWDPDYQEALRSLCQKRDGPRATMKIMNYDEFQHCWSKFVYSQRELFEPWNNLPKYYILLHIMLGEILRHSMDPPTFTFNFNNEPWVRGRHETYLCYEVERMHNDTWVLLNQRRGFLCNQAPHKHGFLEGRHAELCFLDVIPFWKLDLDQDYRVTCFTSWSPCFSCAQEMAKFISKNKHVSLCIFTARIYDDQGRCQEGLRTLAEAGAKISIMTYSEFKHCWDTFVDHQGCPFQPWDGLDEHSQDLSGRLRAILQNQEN
Chain of M-phase phosphoprotein 8 (Homo sapiens) (Q99549 whole entry, looked up): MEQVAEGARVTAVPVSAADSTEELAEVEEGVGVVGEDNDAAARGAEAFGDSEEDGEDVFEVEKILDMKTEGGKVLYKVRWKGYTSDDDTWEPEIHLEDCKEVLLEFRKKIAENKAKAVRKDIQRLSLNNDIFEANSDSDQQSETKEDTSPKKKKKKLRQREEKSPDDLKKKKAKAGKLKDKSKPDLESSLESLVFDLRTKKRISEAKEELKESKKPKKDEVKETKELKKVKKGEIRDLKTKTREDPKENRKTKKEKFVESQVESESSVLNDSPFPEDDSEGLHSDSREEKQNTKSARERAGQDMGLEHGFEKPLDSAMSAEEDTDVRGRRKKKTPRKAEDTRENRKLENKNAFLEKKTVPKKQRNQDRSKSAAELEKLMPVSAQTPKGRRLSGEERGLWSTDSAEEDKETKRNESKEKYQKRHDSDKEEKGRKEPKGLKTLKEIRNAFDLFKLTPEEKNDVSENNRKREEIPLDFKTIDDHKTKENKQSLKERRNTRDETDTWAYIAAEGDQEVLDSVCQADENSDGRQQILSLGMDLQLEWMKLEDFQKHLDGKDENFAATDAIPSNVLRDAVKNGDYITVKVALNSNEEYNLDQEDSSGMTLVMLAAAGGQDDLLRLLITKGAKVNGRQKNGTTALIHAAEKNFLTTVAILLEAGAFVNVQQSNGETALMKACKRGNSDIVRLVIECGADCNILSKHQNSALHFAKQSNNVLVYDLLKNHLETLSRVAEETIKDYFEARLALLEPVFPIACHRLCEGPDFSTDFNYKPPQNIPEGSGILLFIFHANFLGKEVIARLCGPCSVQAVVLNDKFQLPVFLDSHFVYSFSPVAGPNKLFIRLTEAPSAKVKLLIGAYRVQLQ
Chain of Thyrotropin receptor (Homo sapiens) (P16473 whole entry, looked up): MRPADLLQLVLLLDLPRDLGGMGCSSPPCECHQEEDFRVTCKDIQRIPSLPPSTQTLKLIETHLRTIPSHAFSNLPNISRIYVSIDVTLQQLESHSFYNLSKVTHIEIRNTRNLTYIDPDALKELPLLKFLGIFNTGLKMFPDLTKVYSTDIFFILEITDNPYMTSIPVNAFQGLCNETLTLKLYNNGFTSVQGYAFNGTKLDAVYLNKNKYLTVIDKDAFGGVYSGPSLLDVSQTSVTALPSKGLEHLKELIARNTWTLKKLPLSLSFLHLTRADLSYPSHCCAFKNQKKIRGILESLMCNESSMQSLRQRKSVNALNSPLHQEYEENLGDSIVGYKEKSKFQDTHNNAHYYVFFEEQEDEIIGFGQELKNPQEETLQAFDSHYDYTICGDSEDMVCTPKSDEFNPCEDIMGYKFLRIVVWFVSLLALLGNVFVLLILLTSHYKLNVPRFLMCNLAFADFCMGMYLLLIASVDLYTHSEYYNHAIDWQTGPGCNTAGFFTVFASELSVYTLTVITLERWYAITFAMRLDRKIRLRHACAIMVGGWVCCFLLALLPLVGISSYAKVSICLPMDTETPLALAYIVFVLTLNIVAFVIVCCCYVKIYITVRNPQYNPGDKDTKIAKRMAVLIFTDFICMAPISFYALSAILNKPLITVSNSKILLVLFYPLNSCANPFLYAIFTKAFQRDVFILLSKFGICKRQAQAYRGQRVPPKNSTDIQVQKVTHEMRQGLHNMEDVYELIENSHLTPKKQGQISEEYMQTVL
Chain of Thyrotropin-releasing hormone receptor (Homo sapiens) (P34981 whole entry, looked up): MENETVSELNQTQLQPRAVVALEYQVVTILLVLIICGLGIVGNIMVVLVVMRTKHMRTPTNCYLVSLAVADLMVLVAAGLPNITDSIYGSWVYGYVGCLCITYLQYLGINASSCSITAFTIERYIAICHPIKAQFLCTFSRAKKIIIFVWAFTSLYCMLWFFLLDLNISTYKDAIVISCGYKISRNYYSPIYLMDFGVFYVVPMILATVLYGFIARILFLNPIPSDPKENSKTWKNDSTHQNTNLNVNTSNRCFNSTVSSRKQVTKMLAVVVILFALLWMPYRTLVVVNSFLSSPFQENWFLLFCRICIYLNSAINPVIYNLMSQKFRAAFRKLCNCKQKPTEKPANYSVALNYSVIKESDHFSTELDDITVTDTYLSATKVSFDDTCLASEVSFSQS
Chain of Voltage-gated inwardly rectifying potassium channel KCNH2 (Homo sapiens) (Q12809 whole entry, looked up): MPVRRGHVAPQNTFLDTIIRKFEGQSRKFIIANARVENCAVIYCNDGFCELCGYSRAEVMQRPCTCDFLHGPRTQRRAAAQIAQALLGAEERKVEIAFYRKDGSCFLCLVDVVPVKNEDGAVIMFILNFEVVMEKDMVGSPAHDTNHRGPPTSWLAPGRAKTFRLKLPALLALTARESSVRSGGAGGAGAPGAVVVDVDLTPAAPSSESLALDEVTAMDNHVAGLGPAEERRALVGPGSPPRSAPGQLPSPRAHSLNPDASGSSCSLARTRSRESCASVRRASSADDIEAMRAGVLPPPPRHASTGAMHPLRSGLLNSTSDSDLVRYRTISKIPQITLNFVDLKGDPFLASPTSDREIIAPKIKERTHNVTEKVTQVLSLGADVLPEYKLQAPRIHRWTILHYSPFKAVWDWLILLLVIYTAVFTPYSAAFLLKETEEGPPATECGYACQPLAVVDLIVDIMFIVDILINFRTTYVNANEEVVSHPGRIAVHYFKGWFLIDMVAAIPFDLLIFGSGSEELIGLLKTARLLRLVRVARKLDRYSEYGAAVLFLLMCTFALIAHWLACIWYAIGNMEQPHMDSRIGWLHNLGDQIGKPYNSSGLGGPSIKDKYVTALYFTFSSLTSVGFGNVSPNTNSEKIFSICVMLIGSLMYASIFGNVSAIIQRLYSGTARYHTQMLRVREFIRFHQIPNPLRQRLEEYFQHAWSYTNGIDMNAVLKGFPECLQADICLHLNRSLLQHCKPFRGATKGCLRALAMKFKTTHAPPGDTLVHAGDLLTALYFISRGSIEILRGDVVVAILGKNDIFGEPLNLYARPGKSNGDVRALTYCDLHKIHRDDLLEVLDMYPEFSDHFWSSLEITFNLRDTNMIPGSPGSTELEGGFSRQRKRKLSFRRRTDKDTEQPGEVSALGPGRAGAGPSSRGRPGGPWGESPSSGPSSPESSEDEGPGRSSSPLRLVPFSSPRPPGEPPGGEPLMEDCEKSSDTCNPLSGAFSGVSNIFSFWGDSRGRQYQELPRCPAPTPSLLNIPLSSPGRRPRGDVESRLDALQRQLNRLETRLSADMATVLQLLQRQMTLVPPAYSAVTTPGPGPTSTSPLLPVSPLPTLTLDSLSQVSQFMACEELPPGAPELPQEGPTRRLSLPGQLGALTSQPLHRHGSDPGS
Chain of Ferritin light chain (Equus caballus) (P02791 2-175 limits assumed): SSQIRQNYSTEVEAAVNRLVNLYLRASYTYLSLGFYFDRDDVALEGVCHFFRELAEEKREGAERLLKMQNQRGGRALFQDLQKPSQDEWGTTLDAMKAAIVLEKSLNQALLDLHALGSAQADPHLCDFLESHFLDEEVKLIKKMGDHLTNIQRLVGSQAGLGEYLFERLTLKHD

For `COC(=O)c1c(-c2cc(OC)c(OC)c(OC)c2)c2ccnc(OCc3ncccn3)c2c(=O)n1Cc1ccnc(C)c1`, the Potency [1] was 4.47 µM (active), the Potency [2] was 2 µM (active) and the Potency [3] was 4.47 µM (active). The Potency [4] was 2.51 µM (active), the Potency [5] was 2.82 µM (active) and the outcome [6] was “inactive”. For the same molecule, the Potency [7] was “inactive”, the Potency [8] was “inactive” and the Potency [9] was 5.86 µM (active). For the same molecule, the Potency [10] was “inactive”, the outcome [11] was “inactive” and the outcome [12] was “inactive”. The activation [13] was 0.438%, the outcome [14] was “inactive” and the outcome [15] was “inactive”. For the same molecule, the Potency [16] was “inactive”, the Potency [17] was “inactive” and the Potency [18] was “inactive”. For the same molecule, the Potency [19] was “inactive”.
